Measles inh = inhibitors of measles virus growth in infected cells; 33,000 tested, 0.1% active; z-score (concentration not given with the values); infected Vero cells, GFP fluorescence, 64 h; active compounds read low; in the data active = z-score below about -3
Active calls of the source: *. The entries come from a sample that favours hits as a whole.

For Cc1cc(C)c(NC(=O)c2cccs2)c(C)c1 the results were Measles inh 0.07.
c1cncc(-c2noc(COc3cccc4ccccc34)n2)c1 was read as Measles inh 1.4.
For CCN(CC)c1cc(Nc2ccccc2OC)c([N+](=O)[O-])c2nonc12 the results were Measles inh -1.1.
For Cc1cccc(C(=O)Nc2sc3c(c2C(=O)Nc2ccccc2Cl)CCC3)c1 the results were Measles inh 0.38.
Screening O=C(c1cc(S(=O)(=O)N2CCCCC2)ccc1F)N1CCOCC1 returned Measles inh 0.68.
Screening Cc1ccc2nc(NC(=O)C(Cc3ccccc3)NS(=O)(=O)c3ccc(Br)s3)sc2c1 (stereo unspecified) returned Measles inh -0.28.
For COc1ccc(C2CC(c3c(-c4ccccc4)c4cc(Cl)ccc4[nH]c3=O)=NN2C(=O)CCC(=O)O)cc1 (stereo unspecified) the results were Measles inh -0.07.
`Cc1ccc(C2N(Cc3ccccc3)CCN2Cc2ccccc2)cc1` gave Measles inh -0.2.
For COc1ccc(C2Nc3c(OC)ccc(Cl)c3C3C=CCC32)cc1[N+](=O)[O-] (stereo unspecified) the results were Measles inh 1.4.
For COc1cccc(C(=O)Nc2ccc(S(=O)(=O)Nc3nc(C)cc(C)n3)cc2)c1 the results were Measles inh 0.58.
Screening Cc1cccc(CSc2nc3c(c(=O)n2-c2ccc(Br)cc2)SCC3)c1 returned Measles inh -0.61.
CCCCCCCSc1nnc2nc(C)cc(C)n12 was read as Measles inh -3.1*.
Screening O=C(COC(=O)c1ccc2c(c1)C(=O)N(c1ccc([N+](=O)[O-])cc1)C2=O)c1ccccc1 returned Measles inh 0.42.
`Cc1ccc(C(=O)Nc2ccc3nc(SCC(=O)Nc4ccccc4F)sc3c2)cc1` gave Measles inh -0.12.
Screening CC(C)C(=O)N(Cc1ccc(C(C)C)cc1)C1CCS(=O)(=O)C1 (stereo unspecified) returned Measles inh -0.3.
Screening CC(C)OC(=O)c1c(NC(=O)c2ccc(Cl)c([N+](=O)[O-])c2)sc2c1CCCC2 returned Measles inh -3.8*.
`Cc1cc(Br)ccc1NC(=O)CCC(=O)Nc1ccc2nc(N3CCCCC3)cc(C)c2c1` gave Measles inh -1.
`COC(=O)c1ccccc1N1C(=O)C2C3CCC(C3)C2C1=O` (stereo unspecified) gave Measles inh -3.7*.
O=C(NCCN1CCOCC1)C1CCCN(S(=O)(=O)c2cccc3nsnc23)C1 (stereo unspecified) was read as Measles inh -0.04.
CCc1ccccc1Nc1ncnc2c1cnn2-c1ccc(OC)cc1 was read as Measles inh -0.22.
Screening COc1ccc(CNC(=O)c2ccc3c(=O)n(-c4cc(OC)ccc4OC)c(=S)[nH]c3c2)cc1 returned Measles inh 0.3.
Screening CCOc1ccccc1NC(=O)CN1C(=O)C2C3C=CC(C3)C2C1=O (stereo unspecified) returned Measles inh 1.3.
`COc1cccc2sc(=NC(=O)c3ccc(S(=O)(=O)N4CCc5ccccc5C4)cc3)n(C)c12` gave Measles inh -0.02.
Screening COCc1nc2ccccc2n1CCOc1ccccc1C returned Measles inh -3.4*.
`CC1(C)C(=O)N(Cc2ccc([N+](=O)[O-])cc2)c2ccccc2N1C(=O)c1ccc(Br)cc1` gave Measles inh -0.47.
`CC1CCN(S(=O)(=O)N2CCC(C(=O)NCc3ccccn3)CC2)CC1` gave Measles inh 0.27.
`COc1cccc(NC(=O)CSc2nc(NCc3ccc4c(c3)OCO4)c3ccccc3n2)c1` gave Measles inh 1.7.
`COC(=O)c1ccc(NC(=O)c2sc3ccccc3c2Cl)cc1` gave Measles inh -2.
For Cc1cc(C)nc(NS(=O)(=O)c2ccc(Br)cc2)n1 the results were Measles inh -3.1*.
For CC1CCCC(C)N1CCNC(=O)CCN1C(=O)COc2ccccc21 (stereo unspecified) the results were Measles inh -0.4.
`O=S(=O)(Nc1cccc(C(F)(F)F)c1)c1cnc[nH]1` gave Measles inh 0.38.
O=C(NC1CCCCCCC1)C1c2ccccc2C(=O)N1CCCN1CCCCC1 (stereo unspecified) was read as Measles inh -0.55.
`O=C(CCN1C(=O)COc2ccccc21)NCCN1CCc2ccccc2C1` gave Measles inh -6.4*.
Screening CCCCOc1ccc(N2C(=O)C3C4C=CC(C4)C3C2=O)cc1 (stereo unspecified) returned Measles inh -3.3*.
Screening Cc1ccc(C(=O)CC2(O)C(=O)N(Cc3ccccc3)c3ccccc32)cc1 (stereo unspecified) returned Measles inh -0.1.
Screening COC(=O)c1cc(-c2cc(C(=O)OC)c3ccccc3n2)nc2ccccc12 returned Measles inh 1.1.
Screening Cc1cccc(NC(=O)CSc2nnnn2C)c1C returned Measles inh 0.07.
COc1ccc(N2C(=O)c3ccc(C(=O)OCC(=O)c4cccc([N+](=O)[O-])c4)cc3C2=O)cc1 was read as Measles inh -5*.
`Cc1sc2ncn(CC(=O)NCCN3CCOCC3)c(=O)c2c1S(=O)(=O)N1CC(C)CC(C)C1` (stereo unspecified) gave Measles inh -0.48.
For O=C(Nc1ccccc1Br)c1ccccc1I the results were Measles inh 1.8.
Screening O=C(NC1CCCCCC1)c1c[nH]c2ccc(S(=O)(=O)N3CCc4ccccc43)cc2c1=O returned Measles inh -3.2*.
Screening Oc1ccccc1C1Oc2ccccc2C2CC(c3cccs3)=NN21 (stereo unspecified) returned Measles inh -0.46.

High-throughput results: PubChem, Emory University Molecular Libraries Screening Center
